The whole screen tested about 5,500 compounds, of which about 2,000 (36%) were called active. Not shown: some 18% with an inconclusive outcome. This is one part of the list. Unmarked numbers belong to inactive results. Rule as the data show it: active = normalized growth mostly below about 0.91 (no sharp cut-off); inconclusive = no clear call, values can overlap the other calls; inactive = mostly above about 0.92.
Assay: chemical genetic growth profiling, strain panel (AID 1159580);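 also: tested at 20 µM; growth read once vehicle control cultures reached saturation at 30 °C; 1 = growth at the plate median or of vehicle wells; lower values mean less growth of the strain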
Settings: S. cerevisiae deletion strains, growth OD
[1] = locus YHR030C, strain SLT2, hits give low values
[2] = locus YHR079C, strain IRE1, hits give low values
[3] = locus YJL095W, strain BCK1, hits give low values
[4] = locus YJR066W, strain TOR1, hits give low values
[5] = locus YLR113W, strain HOG1, hits give low values
[6] = locus YNL183C, strain NPR1, hits give low values
[7] = locus YOR231W, strain MKK1, hits give low values
[8] = locus YPL256C, strain CLN2, hits give low values
[9] = locus YDL101C, strain DUN1, hits give low values
[10] = locus YAL013W, strain DEP1, hits give low values
[11] = locus YBR229C, strain ROT2, hits give low values
[12] = locus YDL134C, strain PPH21, hits give low values
[13] = locus YDR150W, strain NUM1, hits give low values
[14] = locus YEL061C, strain CIN8, hits give low values
[15] = locus YGR078C, strain PAC10, hits give low values
[16] = locus YHR087W, strain rtc3, hits give low values
[17] = locus YJR043C, strain POL32, hits give low values
[18] = locus YJR075W, strain HOC1, hits give low values
[19] = locus YLR039C, strain RIC1, hits give low values
[20] = locus YLR058C, strain SHM2 (second series), hits give low values
[21] = locus YLR085C, strain ARP6, hits give low values
[22] = locus YLR262C, strain YPT6, hits give low values
[23] = locus YML094W, strain GIM5, hits give low values
[24] = locus YMR219W, strain ESC1, hits give low values
[25] = locus YNL153C, strain GIM3, hits give low values
[26] = locus YNL298W, strain CLA4 (second series), hits give low values
[27] = locus YNL322C, strain KRE1, hits give low values
[28] = locus YNR030W, strain Alg12, hits give low values
[29] = locus YOL006C, strain TOP1, hits give low values
[30] = locus YPL055C, strain LGE1, hits give low values
[31] = locus YPL241C, strain CIN2, hits give low values
[32] = locus YPR135W, strain CTF4, hits give low values

Structure (SMILES): OC[C@H]1O[C@H](OC[C@H]2O[C@@H](O)[C@H](O)[C@@H](O)[C@@H]2O)[C@H](O)[C@@H](O)[C@H]1O
- normalized growth [1]: 1.05
- normalized growth [2]: 1.03
- normalized growth [3]: 1.05
- normalized growth [4]: 0.982
- normalized growth [5]: 1.01
- normalized growth [6]: 0.997
- normalized growth [7]: 1.04
- normalized growth [8]: 1.06

Structure (SMILES): N#CC(C#N)=C/C=C(/Sc1nc2ccccc2s1)c1ccc(Br)cc1
- normalized growth (locus YAR019C, strain CDC15, hits give low values): 0.148 (active)
- normalized growth (locus YBL105C, strain PKC1, hits give low values): 0.157 (active)
- normalized growth (locus YBR135W, strain CKS1, hits give low values): 0.189 (active)
- normalized growth (locus YBR136W, strain MEC1, hits give low values): 0.206 (active)
- normalized growth (locus YBR160W, strain CDC28, hits give low values): 0.22 (active)
- normalized growth (locus YDL017W, strain CDC7, hits give low values): 0.207 (active)
- normalized growth (locus YDL028C, strain MPS1, hits give low values): 0.28 (active)
- normalized growth [9]: 0.338 (active)
- normalized growth (locus YDL108W, strain KIN28, hits give low values): 0.289 (active)
- normalized growth (locus YDL132W, strain cdc53, hits give low values): 0.299 (active)
- normalized growth (locus YDL214C, strain PRR2, hits give low values): 0.144 (active)
- normalized growth (locus YDR052C, strain DBF4, hits give low values): 0.695 (active)
- normalized growth (locus YDR054C, strain cdc34, hits give low values): 0.145 (active)
- normalized growth (locus YDR226W, strain ADK1, hits give low values): 0.28 (active)
- normalized growth (locus YDR477W, strain SNF1, hits give low values): 0.144 (active)
- normalized growth (locus YER123W, strain YCK3, hits give low values): 0.217 (active)
- normalized growth (locus YER133W, strain GLC7, hits give low values): 0.168 (active)
- normalized growth (locus YFL009W, strain cdc4, hits give low values): 0.317 (active)
- normalized growth (locus YFL029C, strain CAK1, hits give low values): 0.153 (active)
- normalized growth (locus YFR003C, strain YPI1, hits give low values): 0.253 (active)
- normalized growth (locus YFR019W, strain FAB1, hits give low values): 0.146 (active)
- normalized growth (locus YFR028C, strain CDC14, hits give low values): 0.187 (active)
- normalized growth (locus YGR040W, strain KSS1, hits give low values): 0.156 (active)
- normalized growth (locus YGR052W, strain FMP48, hits give low values): 0.167 (active)
- normalized growth (locus YGR092W, strain DBF2, hits give low values): 0.155 (active)
- normalized growth [1]: 0.124 (active)
- normalized growth [2]: 0.17 (active)
- normalized growth (locus YHR082C, strain KSP1, hits give low values): 0.163 (active)
- normalized growth (locus YHR205W, strain SCH9, hits give low values): 0.0272 (active)
- normalized growth (locus YIL147C, strain SLN1, hits give low values): 0.215 (active)
- normalized growth [3]: 0.116 (active)
- normalized growth (locus YJL128C, strain PBS2, hits give low values): 0.391 (active)
- normalized growth (locus YJL157C, strain FAR1, hits give low values): 0.118 (active)
- normalized growth (locus YJR016C, strain ILV3, hits give low values): 0.176 (active)
- normalized growth (locus YJR066W, strain TOR1 (second series), hits give low values): 0.114 (active)
- normalized growth [4]: 0.156 (active)
- normalized growth (locus YKL048C, strain ELM1, hits give low values): 0.322 (active)
- normalized growth (locus YKL067W, strain YNK1, hits give low values): 0.137 (active)
- normalized growth (locus YKL101W, strain HSL1, hits give low values): 0.175 (active)
- normalized growth (locus YKL193C, strain SDS22, hits give low values): 0.155 (active)
- normalized growth (locus YKL203C, strain TOR2, hits give low values): 0.158 (active)
- normalized growth [5]: 0.218 (active)
- normalized growth (locus YLR133W, strain CKI1, hits give low values): 0.149 (active)
- normalized growth (locus YLR403W, strain SFP1, hits give low values): 0.0212 (active)
- normalized growth (locus YML070W, strain DAK1, hits give low values): 0.172 (active)
- normalized growth (locus YMR001C, strain CDC5, hits give low values): 0.126 (active)
- normalized growth (locus YMR205C, strain PFK2 (second series), hits give low values): 0.138 (active)
- normalized growth (locus YMR277W, strain FCP1, hits give low values): 0.144 (active)
- normalized growth (locus YNL006W, strain LST8, hits give low values): 0.13 (active)
- normalized growth (locus YNL020C, strain ARK1, hits give low values): 0.142 (active)
- normalized growth (locus YNL161W, strain CBK1, hits give low values): 0.164 (active)
- normalized growth [6]: 0.153 (active)
- normalized growth (locus YNL207W, strain RIO2, hits give low values): 0.21 (active)
- normalized growth (locus YNL222W, strain SSU72, hits give low values): 0.177 (active)
- normalized growth (locus YNL307C, strain MCK1 (second series), hits give low values): 0.137 (active)
- normalized growth (locus YOL078W, strain AVO1, hits give low values): 0.154 (active)
- normalized growth (locus YOL136C, strain PFK27, hits give low values): 0.161 (active)
- normalized growth (locus YOR061W, strain CKA2, hits give low values): 0.174 (active)
- normalized growth (locus YOR119C, strain RIO1, hits give low values): 0.155 (active)
- normalized growth [7]: 0.171 (active)
- normalized growth (locus YOR329C, strain SCD5, hits give low values): 0.164 (active)
- normalized growth (locus YPL031C, strain PHO85, hits give low values): 0.135 (active)
- normalized growth (locus YPL153C, strain RAD53, hits give low values): 0.133 (active)
- normalized growth (locus YPL204W, strain HRR25, hits give low values): 0.142 (active)
- normalized growth (locus YPL209C, strain IPL1, hits give low values): 0.159 (active)
- normalized growth [8]: 0.216 (active)
- normalized growth (locus YPR025C, strain CCL1, hits give low values): 0.181 (active)
- normalized growth (strain NNK1, hits give low values): 0.304 (active)
- normalized growth (strain TSCII, hits give low values): 0.157 (active)

Structure (SMILES): CC(C)(O/N=C(/C(=O)N[C@@H]1C(=O)N2C(C(=O)[O-])=C(C[n+]3ccccc3)CSC12)c1csc(N)n1)C(=O)O (some centres undefined)
- normalized growth [1]: 1.02
- normalized growth [2]: 1.02
- normalized growth [3]: 1.01
- normalized growth [4]: 0.95
- normalized growth [5]: 1.05
- normalized growth [6]: 0.962
- normalized growth [7]: 1.02
- normalized growth [8]: 1.03

Structure (SMILES): COc1cc(C2N=C(c3ccc(Cl)cc3)SC(c3ccc(Cl)cc3)=N2)cc(OC)c1OC
- normalized growth [10]: 1
- normalized growth [11]: 1.01
- normalized growth [9]: 1.02
- normalized growth [12]: 1.03
- normalized growth [13]: 1.02
- normalized growth [14]: 0.997
- normalized growth [15]: 1.01
- normalized growth [1]: 0.991
- normalized growth [16]: 1.02
- normalized growth [17]: 1.03
- normalized growth [18]: 0.991
- normalized growth [19]: 1.02
- normalized growth [20]: 1.04
- normalized growth [21]: 1
- normalized growth [22]: 1.03
- normalized growth [23]: 1
- normalized growth [24]: 1
- normalized growth (locus YMR263W, strain SAP30, hits give low values): 0.949
- normalized growth [25]: 1.01
- normalized growth [26]: 1.02
- normalized growth [27]: 1
- normalized growth [28]: 1.03
- normalized growth [29]: 0.891
- normalized growth [30]: 0.974
- normalized growth [31]: 1.01
- normalized growth [32]: 1.09

Structure (SMILES): COc1ccc(-c2c(C)nc3ccc(Cl)cc3c2-c2ccccc2)cc1OC
- normalized growth [10]: 0.91 (active)
- normalized growth [11]: 0.937
- normalized growth [9]: 0.945
- normalized growth [12]: 0.914 (active)
- normalized growth [13]: 0.861
- normalized growth [14]: 0.949
- normalized growth [15]: 0.935
- normalized growth [1]: 0.759
- normalized growth [16]: 0.913
- normalized growth [17]: 0.977
- normalized growth [18]: 0.819 (active)
- normalized growth (locus YKL190W, strain CNB1, hits give low values): 0.98
- normalized growth [19]: 0.821
- normalized growth [20]: 0.986
- normalized growth [21]: 0.785
- normalized growth [22]: 0.948
- normalized growth [23]: 0.933
- normalized growth [24]: 0.947
- normalized growth (locus YMR307W, strain GAS1, hits give low values): 0.546 (active)
- normalized growth (locus YNL128W, strain TEP1, hits give low values): 1.01
- normalized growth [25]: 0.972
- normalized growth [26]: 1
- normalized growth [27]: 0.98
- normalized growth [28]: 0.889
- normalized growth [29]: 0.817
- normalized growth [30]: 0.798
- normalized growth [31]: 0.85 (active)
- normalized growth [32]: 0.754
